# Screening results deposited in PubChem BioAssay by National Center for Advancing Translational Sciences (NCATS).
# KB-V1 cytotox: KB-V1 MDR subline cytotoxicity | KB-V1 MDR cells viability, CellTiter-Glo, 72 h | Potency, µM (series often up to 46.1 µM), hits mostly cytotoxic | 400,000 tested, 3.4% active; note: % is set by controls: 0 for no effect and ±100 for the full control effect; nearly all actives have a fitted effect of over 60% in size
#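 qHTS viability screen in drug-selected KB-V1 MDR cells: 72 h compound treatment at 37 degrees C, ATP luminescence end point.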
# ELG1 DNA repair: blocks ELG1-dependent DNA repair in HEK293T cells. Potency, µM (highest dose often 46.1 µM), for the others: at the top dose activity change, negative = inhibition, actives largely listed as inhibitors. HEK293T ELG1-luciferase reporter, luminescence, 16 h; DNA damage induced by 5-fluorouridine. 330,000 tested, 2.3% active; note: % is set by controls: 0 for no effect and ±100 for the full control effect; nearly all actives have a fitted effect of over 55% in size
#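 Quantitative HTS, concentration-response format. 2,000 cells/well co-treated with 5-fluorouridine and compound, 16 hr in 5% CO2 at 37 °C; ONE-Glo luminescence read after 30 min.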
# MCF10A rerep: inducers of DNA re-replication in MCF 10A breast cells | Potency, µM (series often up to 46.1 µM), inactives show top-dose activity, positive = re-replication, hits mostly activators | MCF 10A DNA re-replication, Hoechst nuclear intensity, 48 h | 350,000 tested, 2.9% active; note: % of control where 0% means no effect; nearly all actives have a fitted effect of over 50% in size
# SW480 rereplic: inducers of DNA re-replication in SW480 colon cancer cells | Potency, µM (series often up to 46.1 µM), inactives show at the highest dose re-replication activation, most hits filed as activators | 340,000 tested, 1.8% active | SW480 DNA re-replication, Hoechst DNA content imaging, 48 h; note: % of control where 0% means no effect; nearly all actives have a fitted effect of over 55% in size
#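 DNA re-replication was detected as more nuclei of elevated Hoechst intensity after 48 hr exposure to compound (23 nL pinned per well of 250 cells).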
# KB-3-1 cytotox: kills parental KB-3-1 adenocarcinoma cells; KB-3-1 viability, CellTiter-Glo ATP luminescence, 72 h; Potency, µM (doses to about 46.1 µM), actives largely listed as cytotoxic; 400,000 tested, 1.4% active; note: % is set by controls: 0 for no effect and ±100 for the full control effect; nearly all actives have a fitted effect of over 60% in size
#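 Parental KB-3-1 viability, qHTS format: 72 h compound exposure, 37 °C; CellTiter-Glo; media-only wells and DMSO plates as controls; concentration-effect fits on corrected data.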
# * hit, by the source's call; i = inactive; ? = inconclusive; · = no result given; [ ] = dose if it differs, or a comment. Only some compounds are listed: those with a hit (about 8.1% of all), similar ones and a draw of the others. Calls come from the whole dose curve; as a rule, active = well fitted curve in the direction sought with a large enough effect; inconclusive = small, poorly fitted or top-dose-only effect, or another doubt; inactive = no such curve, though single readings can be large; an effect the other way counts as inactive or inconclusive. Potency is the fitted concentration of half-maximal effect.
SMILES,KB-V1 cytotox,ELG1 DNA repair,MCF10A rerep,SW480 rereplic,KB-3-1 cytotox
COc1ccccc1CCC(=O)N(C)CC(=O)Nc1ccc(F)cc1,i,-9%,4%,-6%,i
CCN(CC)c1ccc2ccc(=O)oc2c1,i,-3%,?,18µM*,i
CCN(Cc1nc2ccccc2c(=O)[nH]1)C(=O)COc1ccccc1Cc1ccccc1,i,-13%,?,?,i
CC(=C/c1ccccc1)/C=N/Nc1nc(N2CCCCC2)nc(N2CCCCC2)n1,?,-4%,-4%,-7%,i
COc1cc(Cl)c(CC(=O)c2c[nH]c3ccccc23)cc1OC,?,?,19%,-1%,13µM*
COc1ccccc1CNC(=O)Cc1csc(NC(=O)Nc2ccccc2OC)n1,?,?,?,2%,i
CN(C(=O)c1ccoc1)c1ccc2ccccc2c1,?,-9%,?,?,?
NNC(=O)c1ccc(Cn2cc(Br)cn2)o1,i,1%,-2%,-18%,i
CN1CCN(C(=O)C2=C[C@@H](c3coc4ccccc4c3=O)C[C@@H](OCc3ccc(CO)cc3)O2)CC1,i,-4%,-11%,-12%,i
O=C(N/N=C1\CCCc2c1[nH]c1ccc([N+](=O)[O-])cc21)c1ccncc1,·,3%,·,·,·
Cc1cc(C)n(-c2nc(NC(C)(C)C)nc(NC(C)(C)C)n2)n1,i,?,-5%,0%,i
CC1=Nc2ccccc2/C1=C/c1c(N)n2c(S(=O)(=O)C(C)C)nsc2nc1=O,i,-6%,3%,-9%,i
CCCS(=O)(=O)NC(=O)C1(C)CCN(C(=O)Cc2ccc(F)cc2)C1 (stereo not given),i,·,·,·,i
COc1ccc(-n2nnc3c(SCC(=O)N4CCCc5ccccc54)ncnc32)cc1,i,·,-3%,12µM*,i
CCCSCCCNC(=O)C1CCCN(c2nn3cc(-c4ccc(OC)cc4)nc3s2)C1 (stereo not given),i,·,·,·,i
CC1(c2ccccn2)Nc2ccccc2-c2nc3ccccc3n21 (stereo not given),16µM*,?,5%,-7%,i
CCOC(=O)c1sc(NC(=O)c2ccc(S(=O)(=O)N(C)C)cc2)cc1C,i,16µM*,17%,-2%,?
CCCCc1cc(=O)oc2cc(OCC(=O)N3CCOCC3)ccc12,i,7%,-9%,-25%,i
COc1ccc(N2C(=O)c3ccc(C(=O)OC(C)C)cc3C2=O)cc1,i,7%,?,?,18µM*
COc1cc(OC)cc(-n2nc(C(=O)N3CC(C)CC(C)C3)c3ccccc3c2=O)c1 (stereo not given),i,21µM*,2%,0%,i
O=C(CSc1nc(=O)n(Cc2ccncc2)c2c1CCC2)Nc1ccc(F)cc1F,i,·,·,·,i
CC(C)c1ccc(S(=O)(=O)/N=C2/C=C(Sc3ncn[nH]3)C(=O)c3ccccc32)cc1,?,6.5µM*,3.3µM*,10µM*,i
Fc1ccc(NC(=S)NNc2ncc(C(F)(F)F)cc2Cl)c(F)c1,15µM*,?,7%,?,21µM*
O=C1/C(=C/c2c[nH]c3ccccc23)CCC/C1=C\c1c[nH]c2ccccc12,?,-21%,21µM*,?,?
COc1ccc(NC(=O)CSc2nnc(C)c3ccccc23)cc1,i,21%,-1%,-25%,i
SMILES,KB-V1 cytotox,ELG1 DNA repair,MCF10A rerep,SW480 rereplic,KB-3-1 cytotox
COc1ccc(C(=O)NCC(c2cccnc2)N2CCc3ccccc32)cc1OC (stereo not given),i,·,·,·,i
CCOC(=O)Cc1nnc2c(Nc3ccc(Cl)cc3)nc3nonc3n12,?,?,13µM*,10%,?
Cc1cc(S(=O)(=O)N2CCOCC2)ccc1NC(=O)c1ccc(F)cc1,?,6%,-2%,0%,i
CCc1nc2c(OCCn3cccc3)cccn2c1N(C)C(=O)c1ccc(C)cc1,i,·,·,·,i
O=C(Nc1cccnc1)C1CCCN(S(=O)(=O)c2ccccc2)C1 (stereo not given),i,?,-3%,0%,i
N#Cc1c2c(c(Nc3ccccc3)n3c1nc1ccccc13)CCC2,i,-4%,16µM*,3%[9.22 µM],?
CCn1c(C)cc2c(c1=O)C(c1ccccc1)C(C(=O)OC)=C(N)O2 (stereo not given),i,?,16µM*,1%,i
COC1C=CO[C@@]2(C)Oc3c(C)c(O)c4c(O)c(c(C=NN5CCN(C)CC5)c(O)c4c3C2=O)NC(=O)/C(C)=C\C=CC(C)C(O)[C@@H](C)C(O)C(C)[C@H](OC(C)=O)C1C (stereo not given in full),·,·,11%,?,·
O=C(C1CCN(Cc2ccc(F)cc2)CC1)N(CCc1ccccc1)Cc1ccccc1,i,-28%,?,-75%,16µM*
COc1cccc(CN(C(=O)Cc2c[nH]c3ccccc23)C(C(=O)NC2CCCCC2)c2cccs2)c1 (stereo not given),i,18µM*,0%,-10%,i
CCCCn1c(N)c(N(CCOC)C(=O)CN(C)S(=O)(=O)c2ccc(C)cc2)c(=O)[nH]c1=O,i,0%,-2%,-7%,i
Cc1cc(C)c2c(c1)N[C@H](c1cccs1)[C@@H]1CCO[C@H]21,i,1%,?,-8%,?
CN(C)c1ccc(/C=C/c2ccnc3ccc([N+](=O)[O-])cc23)cc1,i,·,·,·,i
CC(C)c1ccc(CN2CCC2(C)C(=O)Nc2ccc3c(c2)OCO3)cc1 (stereo not given),?,·,·,·,16µM*
COc1ccc(-n2ccnc(SCC(=O)NCc3ccccc3Cl)c2=O)cc1,i,-13%,-12%,-4%,i
CCOC(=O)C(=CNc1cc(C)nn1-c1ccc(Cl)cc1)C(=O)OCC,i,?,?,-2%,i
COc1ccc(C(=O)NC(=S)NNC(=O)c2cnccn2)cc1,i,?,6.5µM*,1%,?
CN(C)c1oc(-c2ccccc2Cl)nc1P(=O)(c1ccccc1)c1ccccc1,7.3µM*,?,18µM*,?,?
CCOC(=O)c1c(C)[nH]c(C)c1C(=O)CSc1nc2ccccc2c(=O)n1-c1ccccc1C,?,23µM*,?,?,?
COc1ccc(-c2csc(NC(=O)c3ccccc3F)n2)cc1,i,?,13%,-7%,i
O=C(Cc1ccc(-n2cccc2)cc1)NCc1ccccc1Cl,i,-15%,4.1µM*,18µM*,?
O=C(/C=C/c1ccc(N2CCC(c3ccccc3)=N2)cc1)c1ccccc1,i,?,6.5µM*,?,i
